Counter-ions that a name gives are not always drawn.
tested on: Danio rerio larvae (5 dpf); experiment: combined upward orientation toward moving lines (periods 7-14) minus DMSO control (percentage points); higher = more orientation with moving lines than DMSO larvae; conditions: 10 µM; exposure time: 3 h pre-incubation + 3 h imaging
Description: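 Wild-type 5 dpf zebrafish larvae (n=48 per drug, 96-well plates, 28.5 °C) were exposed to Tocris FDA-approved library compounds at 10 µM (0.1% DMSO) for 3 h before and 3 h during imaging. Images were taken every 6 s during visual (moving coloured lines) and acoustic stimuli, and larvae were tracked with the DeepLabCut-based Z-LaP Tracker. Each behavioural measure is the treated-group mean minus the DMSO vehicle control mean (n=844), in percentage points. This mapping covers compounds with 4-character plate codes.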

Row | SMILES | combined upward orientation toward moving lines
1 | Nc1cccc2c1CN(C1CCC(=O)NC1=O)C2=O (stereo not given) [Lenalidomide] | 2.56
2 | N#Cc1ccc(C(c2ccc(C#N)cc2)n2cncn2)cc1 [Letrozole] | -1.71
3 | CC[C@H](C)C(=O)O[C@H]1C[C@@H](C)C=C2C=C[C@H](C)[C@H](CC[C@@H]3C[C@@H](O)CC(=O)O3)[C@H]21 [Lovastatin] | -3.5
4 | CC(C)c1nc(CN(C)C(=O)N[C@H](C(=O)N[C@@H](Cc2ccccc2)C[C@H](O)[C@H](Cc2ccccc2)NC(=O)OCc2cncs2)C(C)C)cs1 [Ritonavir] | -4.18
5 | NC(=O)N1c2ccccc2C=Cc2ccccc21 [Carbamazepine] | -1.82
6 | O=C(c1ccc(OCCN2CCCCC2)cc1)c1c(-c2ccc(O)cc2)sc2cc(O)ccc12 [Raloxifene hydrochloride] | -2.81
7 | CCOC(=O)N1CCC(=C2c3ccc(Cl)cc3CCc3cccnc32)CC1 [Loratidine] | -3.52
8 | O=C(O)CCCc1ccccc1 [Sodium 4-Phenylbutyrate] | -3.45
9 | C[C@@H](O[C@H]1OCCN(Cc2n[nH]c(=O)[nH]2)[C@H]1c1ccc(F)cc1)c1cc(C(F)(F)F)cc(C(F)(F)F)c1 [Aprepitant] | 4.05
10 | CN/C(=N\CCSCc1nc[nH]c1C)NC#N [Cimetidine] | -0.665
11 | CCN(Cc1ccncc1)C(=O)C(CO)c1ccccc1 (stereo not given) [Tropicamide] | 3.89
12 | Cc1nnc(C(C)C)n1C1C[C@H]2CC[C@@H](C1)N2CC[C@H](NC(=O)C1CCC(F)(F)CC1)c1ccccc1 (stereo in doubt) [Maraviroc] | -1.2
13 | CC(=O)NC[C@H]1CN(c2ccc(N3CCOCC3)c(F)c2)C(=O)O1 [Linezolid] | 0.95
14 | CCOc1nc2cccc(C(=O)O)c2n1Cc1ccc(-c2ccccc2-c2nnn[nH]2)cc1 [Candesartan] | 2.56
15 | CC(C)c1nc(N(C)S(C)(=O)=O)nc(-c2ccc(F)cc2)c1/C=C/[C@@H](O)C[C@@H](O)CC(=O)O [Rosuvastatin calcium] | 4.67
16 | CC(=O)O[C@H]1C(=O)[C@@]2(C)[C@H]([C@H](OC(=O)c3ccccc3)[C@]3(O)C[C@H](OC(=O)[C@H](O)[C@@H](NC(=O)c4ccccc4)c4ccccc4)C(C)=C1C3(C)C)[C@]1(OC(C)=O)CO[C@@H]1C[C@@H]2O [Taxol] | -6.91
17 | CCC(C)(C)C(=O)O[C@H]1C[C@@H](C)C=C2C=C[C@H](C)[C@H](CC[C@@H]3C[C@@H](O)CC(=O)O3)[C@H]21 [Simvastatin] | -3.05
18 | C/C(O)=C(\C#N)C(=O)Nc1ccc(C(F)(F)F)cc1 [Teriflunomide] | -3.07
19 | CCOc1ccccc1OCCN[C@H](C)Cc1ccc(OC)c(S(N)(=O)=O)c1 [Tamsulosin hydrochloride] | -16.3
20 | CN1CCC[C@@H]1Cc1c[nH]c2ccc(CCS(=O)(=O)c3ccccc3)cc12 [Eletriptan hydrobromide] | -1.33

Row | SMILES | combined upward orientation toward moving lines
21 | CC(C)(C)NC(=O)[C@@H]1C[C@@H]2CCCC[C@@H]2CN1C[C@@H](O)[C@H](Cc1ccccc1)NC(=O)[C@H](CC(N)=O)NC(=O)c1ccc2ccccc2n1 [Saquinavir mesylate] | -6.24
22 | O=C(O[C@@H]1C[C@@H]2C[C@H]3C[C@H](C1)N2CC3=O)c1c[nH]c2ccccc12 [Dolasetron mesylate] | -0.866
23 | CCOc1nc2cccc(C(=O)O)c2n1Cc1ccc(-c2ccccc2-c2noc(=O)[nH]2)cc1 [Azilsartan] | 1.61
24 | Nc1ncn([C@@H]2O[C@H](CO)[C@@H](O)[C@H]2O)c(=O)n1 [5-Azacytidine] | 2.4
25 | Nc1nc2[nH]cc(CCc3ccc(C(=O)N[C@@H](CCC(=O)O)C(=O)O)cc3)c2c(=O)[nH]1 [Pemetrexed] | -1.85
26 | CCOC(=O)C1=C(COCCN)NC(C)=C(C(=O)OC)C1c1ccccc1Cl (stereo not given) [Amlodipine besylate] | 0.386
27 | Cc1cccc(CN2CCN(C(c3ccccc3)c3ccc(Cl)cc3)CC2)c1 (stereo not given) [Meclizine dihydrochloride] | -2.56
28 | COc1cc2nc(N3CCN(C(=O)C4COc5ccccc5O4)CC3)nc(N)c2cc1OC (stereo not given) [Doxazosin mesylate] | -11.6
29 | Nc1nc(Cl)nc2c1ncn2[C@@H]1O[C@H](CO)[C@@H](O)[C@@H]1F [Clofarabine] | -4.29
30 | COc1cc2ncnc(Nc3ccc(F)c(Cl)c3)c2cc1OCCCN1CCOCC1 [Iressa] | -7.88
31 | Cc1ccc(O)c([C@H](CCN(C(C)C)C(C)C)c2ccccc2)c1 [Tolterodine L-tartrate] | 0.814
32 | Nc1ncn([C@H]2C[C@H](O)[C@@H](CO)O2)c(=O)n1 [Decitabine] | -6.22
33 | CCc1ccc(CCOc2ccc(CC3SC(=O)NC3=O)cc2)nc1 (stereo not given) [Pioglitazone hydrochloride] | -3.8
34 | Cc1nc(-c2ccc(OCC(C)C)c(C#N)c2)sc1C(=O)O [Febuxostat] | -3.47
35 | Nc1ccn([C@@H]2O[C@H](CO)[C@@H](O)C2(F)F)c(=O)n1 [Gemcitabine hydrochloride] | 5.82
36 | Nc1nc(F)nc2c1ncn2[C@@H]1O[C@H](CO)[C@@H](O)[C@@H]1O [Fludarabine] | -6.81
37 | Cc1c(-c2ccc(O)cc2)n(Cc2ccc(OCCN3CCCCCC3)cc2)c2ccc(O)cc12 [Bazedoxifene acetate] | 1.97
38 | CC(C)[C@H]1CC[C@H](C(=O)N[C@H](Cc2ccccc2)C(=O)O)CC1 [Nateglinide] | -0.86
39 | COCCCOc1cc(C[C@@H](C[C@H](N)[C@@H](O)C[C@H](C(=O)NCC(C)(C)C(N)=O)C(C)C)C(C)C)ccc1OC [Aliskiren hemifumarate] | -2.45
40 | CC(C)c1ccc2oc3nc(N)c(C(=O)O)cc3c(=O)c2c1 [Amlexanox] | -5.36

Reference: the supplement of paper PMC9950053
